Structures are written as SMILES. The campaign covered roughly 2,300 compounds. About 55 (2%) were called active.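 Rule for the calls: active = duplicate-averaged calcium signal over 20% of the ionomycin maximum, relative to buffer baseline; inactive = the rest.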 The list comes from a sample in which actives are over-represented; it also holds similar structures and randomly drawn compounds.

The nature of the test: compound-evoked intracellular calcium rise – cell-based, counter-screen for TMEM16A inhibitor project, confirmation (AID 652231).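 For calcium response (% of ionomycin): each well's signal is peak minus trough fluorescence divided by its pre-addition baseline; 0% = buffer wells and 100% = ionomycin wells.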 The conditions noted are these: TMEM16A/YFP HEK293, Fluo4 calcium mobilization, at 10 µM; hits give high values.
Take `CCN(CC)S(=O)(=O)c1ccc(N(C)Cc2ccc(C(F)(F)F)cc2)nc1`: the calcium response (% of ionomycin) result is “inactive”.

`Cc1ccc(C)c(N2CCN(C(=O)CCCCn3c(=O)[nH]c4ccccc4c3=O)CC2)c1`: the calcium response (% of ionomycin) entry is “inactive”.

`O=C(Nc1nc(-c2ccc3c(c2)OCO3)cs1)c1ccncc1`: the calcium response (% of ionomycin) entry was “inactive”.

As for `O=C(COC(=O)CCc1c[nH]c(=O)[nH]1)Nc1ccccc1Cl`, the calcium response (% of ionomycin) result was “inactive”.

On to `Cc1nc2c(C(=O)NCc3ccc4c(c3)OCO4)c[nH]n2c(=O)c1Cc1ccccc1F`, for which the calcium response (% of ionomycin) result was “inactive”.

As to `Cc1nc(SCC(=O)N2CCc3ccccc3C2)c2c(C)c(C)sc2n1`, the calcium response (% of ionomycin) result was “inactive”.

For the molecule `CC(=O)c1cc(CN2CCC(C(=O)Nc3cccc(-c4cscn4)c3)CC2)cs1`, the calcium response (% of ionomycin) result is “inactive”.

For `Cc1[nH]n(-c2cccc(Cl)c2)c(=O)c1-c1ccc(Cl)cc1`, the calcium response (% of ionomycin) result is “inactive”.

`CN1c2ccc(C=O)c3c(C=O)ccc(c23)N(C)C1(C)C`: the calcium response (% of ionomycin) is 64.5% (active).

As to `Cn1c(CN2CCOCC2)nc2cc(NC(=O)c3ccc(Cl)cc3)ccc21`, the calcium response (% of ionomycin) result is “inactive”.

As for `Fc1ccc(CSc2nnc(-c3cc4c(s3)-c3ccccc3CC4)o2)cc1`, the calcium response (% of ionomycin) result was “inactive”.

Consider `CCOC(=O)N1CC=C2C(C#N)=C(N)C(C#N)(C#N)[C@H](c3cccs3)[C@H]2C1`, for which the calcium response (% of ionomycin) result is “inactive”.

Turning to `CC(NC(=O)c1ccco1)C(=O)Nc1nc(-c2ccccn2)cs1` (centres undefined), the calcium response (% of ionomycin) entry is “inactive”.

Consider `c1ccc(-c2nnc(SCc3nc4ccccc4[nH]3)o2)cc1`, for which the calcium response (% of ionomycin) result was “inactive”.

Take `Cc1cccc(-n2c(SCC(N)=O)nc3c(c2=O)C2(CCCCC2)Cc2ccccc2-3)c1`: the calcium response (% of ionomycin) result was “inactive”.

Consider `O=c1cc(C(F)(F)F)[nH]c(=O)n1C1CCCCC1`, for which the calcium response (% of ionomycin) result is “inactive”.

Consider `COc1ccc(-c2nc(CCNC(=O)c3ccc(Br)o3)cs2)cc1`, for which the calcium response (% of ionomycin) entry was “inactive”.

For the molecule `CC1=NN(c2cccc(Cl)c2)C(=O)C12CC(C)=C(C)CS2` (centres undefined), the calcium response (% of ionomycin) entry was “inactive”.

In the case of `S=C(NCC1CCCO1)N1CCN(c2ccc(Cl)c(Cl)c2)CC1` (centres undefined), the calcium response (% of ionomycin) entry is “inactive”.

For `CCn1nccc1C(=O)Nc1ccc(S(=O)(=O)NC23CC4CC(CC(C4)C2)C3)cc1`, the calcium response (% of ionomycin) result was “inactive”.

Turning to `CCCCCc1ccc(-c2ccc(C(=O)O)cc2)nc1`, the calcium response (% of ionomycin) result was “inactive”.

Take `Cc1ccc(C)c(N2CCN(S(=O)(=O)c3ccc4c(c3)oc(=O)n4C)CC2)c1`: the calcium response (% of ionomycin) entry is “inactive”.

Turning to `CCCc1cc(=S)n2c([nH]c3ccccc32)c1C#N`, the calcium response (% of ionomycin) entry was “inactive”.

For the molecule `S=C(NCc1cccs1)Nc1ccc(Cl)cc1`, the calcium response (% of ionomycin) result is “inactive”.

As to `Cc1ccc(N2C(=O)S/C(=C/c3cn(C)c4ccccc34)C2=O)cc1`, the calcium response (% of ionomycin) result was “inactive”.

As for `CN(Cc1cccnc1)C(=O)c1cc(COc2ccc3ncccc3c2)on1`, the calcium response (% of ionomycin) entry is “inactive”.

In the case of `S=C(NCc1ccc(Cl)cc1)NC12CC3CC(CC(C3)C1)C2`, the calcium response (% of ionomycin) entry is “inactive”.

Take `Cc1ccc2c(c1)N(CC(=O)N1CCCc3ccccc31)C(=O)C(C)O2` (centres undefined): the calcium response (% of ionomycin) result was “inactive”.

Turning to `O=C(NC(=S)Nc1ccccc1C(=O)O)c1ccc(-c2ccc(Br)cc2)o1`, the calcium response (% of ionomycin) was 29% (active).

Take `Cc1cc(C=O)c(C)n1-c1ccc(NC2CCCCC2)c([N+](=O)[O-])c1`: the calcium response (% of ionomycin) entry was “inactive”.

For the molecule `COc1cc(CC(=O)Nc2nc(-c3ccc(F)c(F)c3)cs2)cc(OC)c1OC`, the calcium response (% of ionomycin) entry is “inactive”.

In the case of `COc1ccc(CN(C)C(=O)CC(c2ccccc2)c2ccccc2)cc1`, the calcium response (% of ionomycin) entry is “inactive”.

For `Cc1nc(CNS(=O)(=O)c2ccc(Oc3ccccc3)cc2)cs1`, the calcium response (% of ionomycin) result was “inactive”.

On to `O=C(CSCc1ccc(Cl)cc1)N1CCN(Cc2ccc3c(c2)OCO3)CC1`, for which the calcium response (% of ionomycin) entry is “inactive”.
